Among the data in PubChem BioAssay (NCATS) are Potency, outcome and activity change, negative = inhibition values, retold here.

A number with no mark means an inactive call. Results filed as inconclusive are left out. Where a call stands in place of a potency, no number is given. Activity calls are given as the source filed them. Calls follow the shape of the dose curve; as a rule, active = well fitted curve in the direction sought with a large enough effect; inconclusive = small, poorly fitted or top-dose-only effect, or another doubt; inactive = no such curve, though single readings can be large; an effect the other way counts as inactive or inconclusive.

The target in test [1] is Glutathione peroxidase 1 (Homo sapiens) (UniProt P07203). Put plainly: Primary qHTS Assay for Inhibitors of Recombinant Selenoprotein Glutathione Peroxidase 1 (GPX1) (AID 1845191). Also: nearly all actives have a fitted effect of over 65% in size. An outline of the steps:
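NADPH consumption tracked by fluorescence at 340/450 nm between t=0 and t=15 min, room temperature. Final mix: 10 nM GPX1, 100 nM glutathione reductase, 1 mM GSH, 0.5 mM NADPH, 0.5 mM cumene hydroperoxide, 0.01% BSA; 30 min compound–enzyme preincubation.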
For orientation: In qHTS, concentration-response curves come from the screen itself.

Test [2] deals with Metallo-beta-lactamase type 2 (Klebsiella pneumoniae) (UniProt C7C422). In words: qHTS to identify inhibitors of the New Delhi Metallo-beta-lactamase (NDM): assay validation screen against the NCATS LOPAC Collection (AID 1794843).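 Also: nitrocefin turnover by NDM-1 measured as 485 nm absorbance at plateau; series mostly up to about 38 µM.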 The source says:
Assay Submitter (PI): James Inglese Ph.D., Patricia Dranchak Ph.D., Mahesh Aitha Ph.D.
Assay Development and Screening Technology Laboratory (ADST)
National Center for Advancing Translational Sciences (NCATS), Rockville, MD
National Institute of Health (NIH), Bethesda, Maryland
The metallo-beta-lactamases (MBL) are a main antibiotic resistance mechanism evolved by bacteria. There is an urgent clinical need for MBL inhibitors to mitigate this growing threat. To support a machine-based learning study, qHTS has been used to experimentally test inhibitors identified by prediction tools.
PROTOCOL TABLE (as described by Inglese et al., 2007)
SEQUENCE No. (e.g., 1, 2, 3, etc.); […] (e.g., enzyme, Incubation, Reagent, etc.); VALUE; DESCRIPTION
1; NDM-1; 4 uL of 3 nM enzyme in 50 mM HEPES (pH 7.0), 1 uM Zn2SO4, 0.01% Tween20; Use BioRaptr to dispense into Aurora black, clear bottom low base 1536-well plates
2; Compounds; 23 nL; Use Pin Tool (Wako) to transfer DMSO control and library compounds in DMSO
4; Reagent; 2 uL of 50 uM nitrocefin
6; Detector; Absorbance at 485 nm (bandwidth = 5 nm, 25 flashes/well) on Tecan Infinity […]
6; Default reader settings were applied for absorbance read at 485 nm, bandwidth = 5 nm, 25 flashes/well. […]
Yasgar A, Shinn P, Jadhav A, Auld D, Michael S, Zheng W, Austin CP, Inglese J, Simeonov A. 2008. Compound Management for Quantitative High-Throughput Screening. […]

Test [3] has as its target Phospholipid hydroperoxide glutathione peroxidase GPX4 (Homo sapiens) (UniProt P36969). In words: Primary qHTS Assay for Inhibitors of Recombinant Selenoprotein Glutathione Peroxidase 4 (GPX4) (AID 1845192). Also: nearly all actives have a fitted effect of over 65% in size. As to activity change, negative = inhibition: series mostly up to about 50 µM. An outline of the steps:
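NADPH consumption followed by fluorescence at 340/450 nm, t=0 and after 15 min at room temperature. Reaction started with cumene hydroperoxide (0.5 mM final) after 30 min compound–GPX4 preincubation; final 200 nM GPX4, 100 nM GR, 1 mM GSH, 0.5 mM NADPH.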

A short description of test [4]: Viability counterscreen for agonist of constitutive androstane receptor (CAR) against the NCATS DSHEA and TCM libraries (AID 1794838).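 Also: HepG2 cells with CYP2B6 reporter and hCAR plus 0.75 µM PK11195 antagonist.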 Also: potency is read from the fitted curve at half-maximal effect. In short, it runs like this:
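HepG2-CYP2B6-hCAR cells (2,500/well) treated 24 h at 37C with compounds plus 0.75 uM PK11195; viability read by CellTiter-Fluor fluorescence, Ex/Em 405/540 nm.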
A general note: The purpose of a counterscreen is to sort out artefacts and off-target activity.

A short description of test [5]: HepG2 viability counterscreen (readout 2: ATP content) against the NCATS DSHEA and TCM libraries (AID 1794840). An outline of the steps: (§1)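 HepG2 cells, 1,000/well, attached ~4 h, then exposed ~24 h at 37C to substances. Protease activity read by fluorescence of 25 uM GF-AFC (Ex/Em 380/510 nm) after 30 min; ATP then by CellTiter-Glo luminescence.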
Test [6] is described as follows: HepG2 viability counterscreen (readout 1: protease activity) against the NCATS DSHEA and TCM libraries (AID 1794841).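 Also: cells exposed to compounds for about 24 h before the protease read.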 In short, it runs like this:
as §1

The nature of test [7]: Viability counterscreen for antagonist of constitutive androstane receptor (CAR) against the NCATS DSHEA and TCM libraries (AID 1794837).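 Also: compound exposure lasted 24 h before viability reading.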 An outline of the steps:
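HepG2-CYP2B6-hCAR cells, 2,500/well, were exposed 24 hr at 37C to substances together with 48 uM CITCO (final). Viability was read as CellTiter-Fluor fluorescence (Ex/Em 405/540 nm) after 1 hr.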

Test [8] deals with Nuclear receptor subfamily 1 group I member 3 (Homo sapiens) (UniProt Q14994). In words: Primary qHTS for agonist of constitutive androstane receptor (CAR) against the NCATS DSHEA and TCM libraries (AID 1794839).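 Also: HepG2 cells expressing human CAR with a CYP2B6 reporter plus PK11195 antagonist.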 In short, it runs like this: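 HepG2-CYP2B6-hCAR cells, 2,500/well, attached 5 h, then dosed with 0.75 µM PK11195 (final) for 24 h at 37 °C. Luciferase luminescence read (ONE-Glo); CellTiter-Fluor viability (Ex/Em 405/540 nm) in same wells; CITCO positive control.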
Chain of Nuclear receptor subfamily 1 group I member 3 (Homo sapiens) (Q14994 whole entry, looked up): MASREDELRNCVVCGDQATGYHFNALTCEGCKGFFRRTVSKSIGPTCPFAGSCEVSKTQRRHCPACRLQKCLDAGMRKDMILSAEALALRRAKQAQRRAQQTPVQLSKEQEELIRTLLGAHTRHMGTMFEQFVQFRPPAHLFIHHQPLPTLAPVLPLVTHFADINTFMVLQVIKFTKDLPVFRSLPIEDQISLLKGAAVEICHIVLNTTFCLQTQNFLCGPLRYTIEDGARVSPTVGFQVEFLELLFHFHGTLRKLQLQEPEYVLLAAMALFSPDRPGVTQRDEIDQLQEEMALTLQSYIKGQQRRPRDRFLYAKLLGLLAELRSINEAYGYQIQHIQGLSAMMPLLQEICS

Chain of Glutathione peroxidase 1 (Homo sapiens) (P07203 whole entry, looked up): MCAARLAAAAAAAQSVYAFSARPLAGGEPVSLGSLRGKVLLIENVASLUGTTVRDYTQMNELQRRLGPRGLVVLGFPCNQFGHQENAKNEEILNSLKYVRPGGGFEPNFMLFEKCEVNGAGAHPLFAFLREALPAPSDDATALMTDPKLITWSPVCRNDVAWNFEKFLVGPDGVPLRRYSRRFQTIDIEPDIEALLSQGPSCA
Chain of Phospholipid hydroperoxide glutathione peroxidase GPX4 (Homo sapiens) (P36969 whole entry, looked up): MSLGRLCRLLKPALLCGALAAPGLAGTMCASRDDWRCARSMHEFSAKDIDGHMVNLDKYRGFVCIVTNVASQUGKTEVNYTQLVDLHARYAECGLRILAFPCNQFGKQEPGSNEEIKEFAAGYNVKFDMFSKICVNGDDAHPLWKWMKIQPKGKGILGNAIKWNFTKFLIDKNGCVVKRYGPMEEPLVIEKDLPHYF
Chain of Metallo-beta-lactamase type 2 (Klebsiella pneumoniae) (C7C422 whole entry, looked up): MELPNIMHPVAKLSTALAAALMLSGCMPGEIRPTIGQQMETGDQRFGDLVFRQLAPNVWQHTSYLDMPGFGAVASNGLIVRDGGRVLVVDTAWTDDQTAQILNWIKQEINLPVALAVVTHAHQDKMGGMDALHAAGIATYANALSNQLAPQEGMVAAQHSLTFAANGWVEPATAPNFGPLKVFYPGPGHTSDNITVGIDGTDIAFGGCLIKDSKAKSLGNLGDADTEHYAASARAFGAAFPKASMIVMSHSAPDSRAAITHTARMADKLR

In the case of `CC[C@H](C)C(=O)O[C@H]1C[C@H](O)C=C2C=C[C@H](C)[C@H](CC[C@@H](O)C[C@@H](O)CC(=O)O)[C@H]21`, in test [1], the Potency result is “inactive”. For the compound `NCc1c[nH]c(=S)n1[C@H]1CCc2c(F)cc(F)cc2C1`, the Potency entry in test [1] is “inactive”.

With `O=C1CN2Cc3c(ccc(Cl)c3Cl)N=C2N1`, the Potency entry in test [1] is “inactive”. Regarding `C[C@@H](O[C@H]1OCCN(Cc2n[nH]c(=O)[nH]2)[C@@H]1c1ccc(F)cc1)c1cc(C(F)(F)F)cc(C(F)(F)F)c1`, the Potency result in test [1] is “inactive”.

For `O=C(Nc1cccc(Cl)c1)Nc1ncc(CCNc2ncnc3ccsc23)s1`, in test [1], the Potency entry is “inactive”. Turning to `CCC[C@H](N[C@@H](C)C(=O)N1[C@@H]2CCCC[C@H]2C[C@H]1C(=O)O)C(=O)OCC`, the Potency entry in test [1] is “inactive”. Turning to `CCCCC(C)(C)[C@H](O)C=C[C@H]1[C@H](O)CC(=O)[C@H]1CC=CCCCC(=O)O`, the Potency entry in test [1] was “inactive”. Turning to `CC1CNc2c(cccc2S(=O)(=O)N[C@@H](CCCN=C(N)N)C(=O)N2CC[C@@H](C)C[C@@H]2C(=O)O)C1` (some centres undefined), the Potency entry in test [1] is “inactive”. Still for that read-out and setting: then `C[C@@H](O)[C@H]1C(=O)N2C(C(=O)OCOC(=O)C(C)(C)C)=C(SC3CN(C4=NCCS4)C3)[C@H](C)[C@H]12`, with “inactive”; and `CCCCOCCOc1nc(-c2ccc(C(=O)O)c(F)c2)sc1C`, with “inactive”. `C=CCc1cccc(C=NNC(=O)CN2CCN(Cc3ccccc3)CC2)c1O`: the compound was classed as inactive in test [2]. Also, the Potency result in test [1] and in test [3] was “inactive” each time. Regarding `COC(=O)Nc1ccc(-c2nc(N3CCOCC3)c3cnn(C4CCN(C(=O)OC)CC4)c3n2)cc1`, in test [1], the Potency entry was “inactive”. Turning to `O=C(O)CCC=CCC[C@@H]1[C@H](N2CCCCC2)[C@@H](O)C[C@@H]1OCc1ccc(-c2ccccc2)cc1`, the Potency entry in test [1] is “inactive”. Turning to `Cc1nc(C(=O)NCC(=O)O)c(O)c2ccc(Oc3ccccc3)cc12`, in test [1], the Potency result was “inactive”. Take `Cc1cc2nc3c(=O)[nH]c(=O)nc-3n(CC(O)C(O)C(O)CO)c2cc1C` (centres undefined): the Potency in test [4] is 25.1 µM (active). Also, the compound was called inactive in test [5] and in test [6]. Also, the Potency entry in test [1] and in test [3] was “inactive” in each case. For the compound `C#CCN(C)CC1=Cc2ccccc2Oc2ccccc21`, the Potency result in test [1] is “inactive”. Still for that read-out and setting: then `COC1CCC(C(=O)c2ccc3nc4c(cc3c2)CCCO4)CC1` (centres undefined), with “inactive”. Consider `CC(C)C[C@@H](C(=O)N[C@H](C(=O)OC1CCCC1)c1ccccc1)[C@H](O)C(=O)NO`, for which the Potency entry in test [1] is “inactive”. On the same count and under the same terms, then `CCC[C@H](Nc1nc(-c2ccc(NC(=O)NCC)c(OC)c2)ncc1C)c1cccnc1`, with “inactive”; and `COc1ccc2c(c1)c(C1=C(c3c[nH]c4ccccc34)C(=O)NC1=O)cn2CCCN(C)C`, with “inactive”. Same read-out and setting: in the case of `CCOC(=O)N1c2ccc(C(F)(F)F)cc2[C@@H](N(Cc2cc(C(F)(F)F)cc(C(F)(F)F)c2)C(=O)OC)C[C@H]1CC` it was “inactive”. As for `COc1ccc2nc3cc(Cl)ccc3c(Nc3cc(CN4CCCC4)c(O)c(CN4CCCC4)c3)c2n1`, in test [1], the Potency result was “inactive”.

For `O=c1cc(-c2ccc(O)c(O)c2)oc2cc(O)cc(O)c12`, the Potency entry in test [4] and in test [1] was “inactive” each time. For the same compound, the call in test [5] and in test [6] was inactive. Regarding `Cc1cc(OCCCS(C)(=O)=O)cc(C)c1-c1cccc(COc2ccc3c(c2)OC[C@H]3CC(=O)O)c1`, in test [1], the Potency result was “inactive”. As for `N[C@@H](CC(=O)N1CCn2c(nnc2C(F)(F)F)C1)Cc1cc(F)c(F)cc1F`, the Potency result in test [1] is “inactive”. Still for that read-out and setting: then `Cc1ccc(NC(=O)c2cccc(N(C)C)c2)cc1NC(=O)c1ccc(O)cc1`, with “inactive”. For `CC(C)(CO)[C@@H](O)C(=O)NCCC(=O)O`, the compound was classed as inactive in test [5] and in test [6]. In addition, the Potency entry in test [1] and in test [3] was “inactive” in each case.

For `N#CC(c1ccnc(NCCc2cccnc2)n1)c1nc2ccccc2s1` (centres undefined), in test [1], the Potency result is “inactive”. `CCOC(=O)c1c(CSc2ccccc2)n(C)c2cc(Br)c(O)c(CN(C)C)c12`: in test [1], the Potency entry is “inactive”. Same read-out and setting: in the case of `Cc1ccc(S(=O)(=O)OCC(=O)Nc2ccc(C(=O)O)c(O)c2)cc1` it was “inactive”. Regarding `OC[C@H]1O[C@@H](OCCc2ccc(O)cc2)[C@H](O)[C@@H](O)[C@H]1O`, the outcome in test [7] and in test [8] was inactive. In addition, the Potency entry in test [4] is “inactive”. On to `CCCCc1ccc(NS(=O)(=O)c2ccc(C)c(C(=O)N3CCN(c4cccc(C)c4C)CC3)c2)cc1`, for which the Potency entry in test [1] was “inactive”. With `C[C@H](CCC(=O)O)[C@H]1CC[C@H]2[C@H]3[C@@H](CC[C@]12C)[C@@]1(C)CC[C@@H](O)C[C@H]1C[C@@H]3O`, the Potency result in test [1] was “inactive”. With `O=C(O)Cc1cccc(OCCCN(Cc2cccc(C(F)(F)F)c2Cl)CC(c2ccccc2)c2ccccc2)c1`, the Potency result in test [1] was “inactive”. On the same count and under the same terms, then `COc1cc2c(cc1OC)CC(=O)N(CCCN(C)C[C@H]1Cc3cc(OC)c(OC)cc31)CC2`, with “inactive”; and `N#CC(c1ccc(Cl)cc1)c1c(Cl)cc(-n2ncc(=O)[nH]c2=O)cc1Cl` (centres undefined), with “inactive”. Turning to `CC(C)C[C@H](NC(=O)c1cc2ccccc2s1)C(=O)N1CCN(C(=O)[C@H](CO)NS(=O)(=O)c2ccc(Cl)cc2Cl)CC1`, the Potency entry in test [1] and in test [3] was “inactive” each time.

Regarding `CCC(=O)NCC[C@@H]1CCc2ccc3c(c21)CCO3`, the Potency entry in test [1] and in test [3] was “inactive” throughout. Turning to `O=C(O)c1nc(=O)[nH]c(=O)[nH]1`, in test [1], the Potency entry was “inactive”. In addition, in test [3], the activity change, negative = inhibition was 4.26% [at 0.409 µM]. On to `CC[C@@H]([C@H](C)O)n1ncn(-c2ccc(N3CCN(c4ccc(OCC5CO[C@@](Cn6cncn6)(c6ccc(F)cc6F)C5)cc4)CC3)cc2)c1=O` (some centres undefined), for which the Potency result in test [1] and in test [3] was “inactive” in each case. Turning to `Cc1cc(NC(=O)Nc2ccc(N(C)C)cc2)c2cc(F)cc(F)c2n1`, the Potency result in test [1] was “inactive”.
